The text below walks through data of PubChem BioAssay (NCI).

Some test systems named below: EKVX NSCLC; SN12C renal; UO-31 renal; TK-10 renal; ACHN renal; CAKI-1 renal; A498 renal; CCRF-CEM leukemia; MOLT-4 leukemia; SK-MEL-2 melanoma.
Holding throughout (test): NCI-60 one-dose screen, 48 h (100 = growth as untreated, 0 = no growth, -100 = all killed)
Holding throughout (conditions): 10 µM

The panel holds about 83,000 compounds, 20% with a hit somewhere; the sample as a whole holds those more often.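 Cell lines were cultured in 96-well plates, exposed to a single compound concentration, and assessed for percent growth 48 hours later.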 Unmarked numbers belong to inactive results. Active and inactive are the calls of the source. Rule for the calls: active = growth percent below 10; inactive = the rest.

`C[C@@H](O)[C@H]1C(=O)N2C(C(=O)O)=C(SC3CN[C@H](C(=O)N(C)C)C3)[C@H](C)[C@H]12` (stereo not given in full): the growth in the assay with EKVX NSCLC is 104%; in the assay on SN12C renal, 99.5%; in the assay on UO-31 renal, 78.7%; in the assay on TK-10 renal it was 106%; in the assay with ACHN renal, 96.9%; in the assay on CAKI-1 renal it was 95.2%. For the same compound, the growth was 88.8% in the assay on A498 renal, -40.1% (active) in the assay with CCRF-CEM leukemia and 116% in the assay with MOLT-4 leukemia.
In the case of `CCOC(=O)N/N=C/c1ccc(OC)c(OC)c1`, the growth in the assay on SK-MEL-2 melanoma was 115%; with SN12C renal, 99.2%; with TK-10 renal it was 123%; with ACHN renal it was 106%; in the assay on CAKI-1 renal, 110%; with A498 renal, 107%. Moreover, the growth with CCRF-CEM leukemia is 91.4%; with MOLT-4 leukemia, 107%.
In the case of `Cc1ccc(C2=NN(c3ccc(S(C)(=O)=O)cc3)C(=O)CC2)cc1`, the growth with SK-MEL-2 melanoma is 6.35% (active); in the assay with SN12C renal, 39.7%; in the assay with UO-31 renal, 41.1%; in the assay on TK-10 renal, 67%; in the assay on ACHN renal it was 54.5%; in the assay on CCRF-CEM leukemia, 14.9%. Also, in the assay on MOLT-4 leukemia, the growth was 20%.
On to `Cc1cn(-c2cccc(NC(=O)c3ccc(C)c(Nc4nccc(-c5cccnc5)n4)c3)c2)cn1`, for which the growth was 75.8% with SK-MEL-2 melanoma; -4.51% (active) in the assay with SN12C renal; -22.6% (active) in the assay on UO-31 renal; -46.3% (active) with TK-10 renal; -31.9% (active) in the assay with ACHN renal; 25% with CCRF-CEM leukemia. In the assay with MOLT-4 leukemia, the growth is 5.78% (active).
On to `OC[C@H]1OC([S-])[C@H](O)[C@@H](O)[C@@H]1O.[Au+]` (stereo not given in full), for which the growth in the assay with EKVX NSCLC is 106%; with SN12C renal, 98.5%; in the assay with UO-31 renal, 99.4%; in the assay with TK-10 renal, 124%; with ACHN renal, 105%; in the assay with CAKI-1 renal, 108%. Also, the growth with A498 renal was 174%; in the assay with CCRF-CEM leukemia it was 61.5%; in the assay on MOLT-4 leukemia it was 75.9%.
Take `COc1ccc(-c2nn(-c3cccc(Cl)c3)cc2-c2c(C#N)c(N)n(N)c(=O)c2C#N)cc1`: the growth in the assay on SK-MEL-2 melanoma was 77.4%; with SN12C renal it was 68.9%; with TK-10 renal, 59.8%; in the assay with ACHN renal, 87.2%; in the assay with CCRF-CEM leukemia, 56.8%.
Regarding `COc1ccc(-c2nn(-c3cccc(Cl)c3)cc2/C=C2\NC(=S)N(c3ccc(Cl)cc3)C2=O)cc1`, the growth in the assay with SK-MEL-2 melanoma is -26.3% (active); in the assay on SN12C renal it was 20.4%; in the assay with UO-31 renal it was 53.6%; in the assay with TK-10 renal it was 27.7%; in the assay with ACHN renal it was 51.1%; in the assay on CCRF-CEM leukemia it was 21.9%. For the same compound, the growth with MOLT-4 leukemia was -22.9% (active).
As to `Cc1ccccc1N1C(=O)c2cc(S(N)(=O)=O)c(Cl)cc2NC1C` (stereo not given), the growth in the assay on EKVX NSCLC was 111%; in the assay on SN12C renal, 108%; with UO-31 renal, 82.8%; with TK-10 renal it was 104%; in the assay on ACHN renal, 108%; in the assay on CAKI-1 renal it was 103%. Besides, the growth was 108% in the assay with A498 renal, 103% in the assay on CCRF-CEM leukemia and 84.9% in the assay with MOLT-4 leukemia.
For `O=C1Cc2cc(CCN3CCN(c4nsc5ccccc45)CC3)c(Cl)cc2N1`, the growth is 88.1% in the assay with EKVX NSCLC; 91% with SN12C renal; 58.8% in the assay on UO-31 renal; 104% in the assay on TK-10 renal; 95.6% in the assay with ACHN renal; 86.6% with CAKI-1 renal. Moreover, the growth is 64.1% in the assay with A498 renal, 9.84% (active) in the assay on CCRF-CEM leukemia and 81.8% in the assay on MOLT-4 leukemia.
As for `Nc1nc(-c2ccc(Cl)cc2)cc(-c2cc3ccccc3oc2=O)n1`, the growth with EKVX NSCLC was 86.2%; in the assay on SN12C renal, 98.5%; with UO-31 renal, 69%; in the assay with TK-10 renal, 95.7%; in the assay with ACHN renal, 92.5%; with CAKI-1 renal, 84.1%. For the same compound, the growth was 99.5% with A498 renal, 103% in the assay on CCRF-CEM leukemia and 93.8% with MOLT-4 leukemia.
As to `CNC(=O)c1c(I)c(NC(C)=O)c(I)c(C(=O)O)c1I`, the growth was 126% with EKVX NSCLC; 95.6% in the assay with SN12C renal; 88.6% in the assay on UO-31 renal; 114% in the assay with TK-10 renal; 102% with ACHN renal; 115% with CAKI-1 renal. In addition, the values for the growth in the assay with A498 renal, in the assay with CCRF-CEM leukemia and in the assay on MOLT-4 leukemia were 99.3%, 104% and 110%, respectively.
With `COc1ccc(-c2nn(-c3cccc(Cl)c3)cc2C=C(C#N)C#N)cc1`, the growth in the assay on SK-MEL-2 melanoma was -39.4% (active); in the assay on SN12C renal, 10.4%; in the assay on UO-31 renal, 11.9%; with TK-10 renal, -3.05% (active); with ACHN renal it was 9.38% (active); with CCRF-CEM leukemia, -27.3% (active). Also, in the assay with MOLT-4 leukemia, the growth was -45.9% (active).
Take `COc1ccc2nc3cc(Cl)ccc3c(Nc3cc(CN4CCCC4)c(O)c(CN4CCCC4)c3)c2n1`: the growth was 8.66% (active) with EKVX NSCLC; 10.7% in the assay on SN12C renal; 18.9% in the assay with UO-31 renal; 21.4% in the assay with TK-10 renal; 22.9% in the assay on ACHN renal; -4.38% (active) with CAKI-1 renal. The growth was -17.4% (active) in the assay with A498 renal, 2.85% (active) in the assay with CCRF-CEM leukemia and -25.2% (active) in the assay with MOLT-4 leukemia.
In the case of `COc1ccc(Cc2cnc(N)nc2N)cc1OC`, the growth was 115% in the assay with EKVX NSCLC; 96.1% in the assay on SN12C renal; 78% in the assay with UO-31 renal; 110% in the assay on TK-10 renal; 96.5% in the assay with ACHN renal; 89.1% in the assay on CAKI-1 renal. In addition, the figures for the growth in the assay with A498 renal, in the assay with CCRF-CEM leukemia and with MOLT-4 leukemia were 73.4%, 102% and 104%, respectively.
Turning to `COc1ccccc1-n1c(-c2csc(NC(C)=O)n2)n[nH]c1=S`, the growth was 100% with SK-MEL-2 melanoma; 114% with SN12C renal; 79.6% with UO-31 renal; 89.1% in the assay with TK-10 renal; 114% in the assay with ACHN renal; 93.8% in the assay with CCRF-CEM leukemia. Further, the growth with MOLT-4 leukemia was 92.3%.
